The first assay has as its system PPARg:RXRa IVT, anti-PPARg (NR concentration 270 nM, RXRa partner concentration 90 nM). Kind of assay: PBM binding z-score (relative to random genomic background probes); higher = stronger binding; sequences stand for … in GC…GCGATTGACAGCGTAGAATGAAGG
In outline: (§1)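 Binding z-scores were set against random background probes. The data came from custom Agilent 4×180K protein-binding microarrays carrying double-stranded probes with 34-nt variable regions, incubated 1 h with ligand-free nuclear receptor dimers. Partner-specific antibodies detected binding, and scanned fluorescence was regression-normalized.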
The sequence CCTAGTGGGTCAGGAGGTCACACACCGGATATGA had a PBM binding z-score of 7.22.

CCTACTGGGCAAAAAAGGTCATTGATGCCGATAA displayed a PBM binding z-score of 1.62.

With TCTAGTTCGTCACGGAGGTCACACACGACGGGTA, the PBM binding z-score turned out to be 2.15.

CCTAGTTGGTCAAGGTCACGCACGCTATAGGTAC gave a PBM binding z-score of 3.78.

For ATATGTAGGTTAGCGGGGGTCATTCAGACTAGGC, the PBM binding z-score was 6.87.

Sequence CCTAGATGGTCAGGAGGTCACACACCGGATATGA came in with a PBM binding z-score of 2.88.

With CCTAGTTGGTCAGGAAGTCACACACCGGATATGA, the PBM binding z-score was 0.621.

Turning to CGTCAAAGTTAAAGGTAACGTAACAGAAAGCAGC, the PBM binding z-score is 1.17.

In turn, CCTACTGGGCCATTCAGAGGTCACTGATCATATG showed a PBM binding z-score of 4.67.

For TAGCCTCGGTCATTCAGGGGCCAGTATAGAAAGC, the PBM binding z-score was found to be 0.476.

In turn, CAAACTAGGCCAAGGTCAAAGTCGGTTTGTGCCA had a PBM binding z-score of 6.61.

On to ATCGAAAGGTCGAGTTGAGTATAGAGAAAGGGAA, for which the PBM binding z-score was determined as 1.21.

CGTCAAAGTTCAAGGTAAAGTAACAGAAAGCAGC returned a PBM binding z-score of 1.82.

CTATGTAGGTGAAGGGGGTCATTCAGTTTGAAAG: the PBM binding z-score worked out at 8.11.

For TCTAGTTGGTCACGGGGGTCACACACGACGGGTA, the PBM binding z-score worked out at 5.43.

As to CCTTACGGGTCACTTACAGGTTATAGCATTTGGA, the PBM binding z-score turned out to be 3.45.

Turning to CCTACTGGGCCATTCAGAGGTCATCGATCATATG, the PBM binding z-score is 4.6.

CAAAATAGGTCAAGAGGTCAAAGTCCGCTTCCCG had a PBM binding z-score of 7.83.

Turning to TAGCCTAGGTCATGCGGGTCAGTATAGTGTCGGC, the PBM binding z-score was found to be 3.65.

In the case of GCTTACGGGTCAAAGGTTAAAGCATGAATAGAAT, the PBM binding z-score turned out to be 6.3.

On to CGTCCAAGGTCAAAGGTCAGCGAAGAGATGACGG, for which the PBM binding z-score was 6.07.

Turning to ATCGAAAGGTCGACGAGGTGAGAATACACCGTTT, the PBM binding z-score was 2.39.

Take CGTCCAAGGGCAATGCTAGGTCAGTGAAAGCATT: the PBM binding z-score was 0.945.

In turn, GCTTACGGGTCAAAAGTTATAGCATGAATAGAAT showed a PBM binding z-score of 3.87.

CCTACTGGGCCACGAAAGGTGATTGATTCAGTGA displayed a PBM binding z-score of 5.37.

CTATGTAGGTTAAGGGGGTCATTGAGTTTGAAAG showed a PBM binding z-score of 7.94.

Sequence ATCGAAAGGTCGTGAGGTGAGTTTACAGAAAGGC came in with a PBM binding z-score of 2.19.

Consider TCTACTTGGTCACGGAGGTCACACACGACGGGTA, for which the PBM binding z-score was 4.21.

Turning to TCGAGTAGGTTACGGGGGCGTTCAGGGATGAAGA, the PBM binding z-score was determined as 5.35.

The sequence TATACAGGATCAAAGGCCAGAGTACGAATGTCGA gave a PBM binding z-score of 1.03.

Sequence CCTAGTTGGTCAAGGTCCCACACGCTATAGGTAC had a PBM binding z-score of 1.17.

The sequence CCCAGTAGGTTACGAGGGGGCATTCAGTGCGAAT gave a PBM binding z-score of 5.49.

AGAATGGGGTTATTAAGATCAGGGAATTGCGGTC: the PBM binding z-score was determined as 3.26.

As to ATCGAAAGGTCGTGAAGTGAGTATACAGAAAGGC, the PBM binding z-score was 1.76.

Consider GCTGCTAGGTCAGGTTGGTCAGCTAACGGGTACG, for which the PBM binding z-score turned out to be 2.05.

Regarding CCTTACGGGTCACTGACAGCTTATAGCATTTGGA, the PBM binding z-score is 3.59.

The sequence AGAATGAGGTTAGCAAAGATCAGGGAAACGCTTG gave a PBM binding z-score of 1.55.

Turning to CCTAGTTGGTCAGGGGGTCACACACCGGATATGA, the PBM binding z-score is 4.57.

In turn, AGTCGGAGGACAAAGGTCAGAGCTACGCCAGTGA registered a PBM binding z-score of 3.68.

A further assay has as its system PPARg DBDmut:RXRa IVT, anti-PPARg (DBD mutation: PPARg1 K132A/R137A, NR concentration 270 nM, RXRa partner concentration 90 nM). Described as above. The procedure, abridged:
as §1
Consider CCTAGTGGGTCAGGAGGTCACACACCGGATATGA, for which the PBM binding z-score came out at 0.727.

Consider CCTACTGGGCAAAAAAGGTCATTGATGCCGATAA, for which the PBM binding z-score is -0.0172.

TCTAGTTCGTCACGGAGGTCACACACGACGGGTA had a PBM binding z-score of 0.73.

In turn, CCTAGTTGGTCAAGGTCACGCACGCTATAGGTAC came in with a PBM binding z-score of 0.403.

In turn, ATATGTAGGTTAGCGGGGGTCATTCAGACTAGGC yielded a PBM binding z-score of 5.31.

In the case of CCTAGATGGTCAGGAGGTCACACACCGGATATGA, the PBM binding z-score came out at 0.417.

In turn, CCTAGTTGGTCAGGAAGTCACACACCGGATATGA gave a PBM binding z-score of -0.0162.

Sequence CGTCAAAGTTAAAGGTAACGTAACAGAAAGCAGC displayed a PBM binding z-score of 0.513.

For CCTACTGGGCCATTCAGAGGTCACTGATCATATG, the PBM binding z-score was 0.462.

Sequence TAGCCTCGGTCATTCAGGGGCCAGTATAGAAAGC came in with a PBM binding z-score of 0.246.

The sequence CAAACTAGGCCAAGGTCAAAGTCGGTTTGTGCCA came in with a PBM binding z-score of 0.98.

ATCGAAAGGTCGAGTTGAGTATAGAGAAAGGGAA returned a PBM binding z-score of 0.792.

CGTCAAAGTTCAAGGTAAAGTAACAGAAAGCAGC came in with a PBM binding z-score of 0.69.

As to TCTAGTTGGTCACGGGGGTCACACACGACGGGTA, the PBM binding z-score was determined as 6.78.

CCTTACGGGTCACTTACAGGTTATAGCATTTGGA had a PBM binding z-score of 0.739.

As to CCTACTGGGCCATTCAGAGGTCATCGATCATATG, the PBM binding z-score was found to be 1.41.

CAAAATAGGTCAAGAGGTCAAAGTCCGCTTCCCG had a PBM binding z-score of 2.31.

In the case of TAGCCTAGGTCATGCGGGTCAGTATAGTGTCGGC, the PBM binding z-score worked out at 0.284.

In the case of GCTTACGGGTCAAAGGTTAAAGCATGAATAGAAT, the PBM binding z-score turned out to be 1.36.

Sequence CGTCCAAGGTCAAAGGTCAGCGAAGAGATGACGG returned a PBM binding z-score of 0.648.

As to ATCGAAAGGTCGACGAGGTGAGAATACACCGTTT, the PBM binding z-score amounted to 0.449.

On to CGTCCAAGGGCAATGCTAGGTCAGTGAAAGCATT, for which the PBM binding z-score is -1.98.

In turn, GCTTACGGGTCAAAAGTTATAGCATGAATAGAAT yielded a PBM binding z-score of 1.08.

In the case of CCTACTGGGCCACGAAAGGTGATTGATTCAGTGA, the PBM binding z-score was -0.117.

ATCGAAAGGTCGTGAGGTGAGTTTACAGAAAGGC: the PBM binding z-score is 0.802.

On to TCTACTTGGTCACGGAGGTCACACACGACGGGTA, for which the PBM binding z-score worked out at 1.37.

As to TATACAGGATCAAAGGCCAGAGTACGAATGTCGA, the PBM binding z-score amounted to 0.156.

In turn, CCTAGTTGGTCAAGGTCCCACACGCTATAGGTAC displayed a PBM binding z-score of -0.0918.

In the case of AGAATGGGGTTATTAAGATCAGGGAATTGCGGTC, the PBM binding z-score is 1.44.

ATCGAAAGGTCGTGAAGTGAGTATACAGAAAGGC gave a PBM binding z-score of 1.63.

GCTGCTAGGTCAGGTTGGTCAGCTAACGGGTACG: the PBM binding z-score is -0.747.

As for CCTTACGGGTCACTGACAGCTTATAGCATTTGGA, the PBM binding z-score was 0.471.

AGAATGAGGTTAGCAAAGATCAGGGAAACGCTTG gave a PBM binding z-score of 0.688.

The sequence CCTAGTTGGTCAGGGGGTCACACACCGGATATGA gave a PBM binding z-score of 2.8.

Turning to AGTCGGAGGACAAAGGTCAGAGCTACGCCAGTGA, the PBM binding z-score worked out at 0.374.

For the origin of these results see the supplement of paper PMC6555819.
